Test results: PubChem BioAssay AID1456 (Vanderbilt High Throughput Screening Facility, 2008)
In all, about 190,000 compounds went through this assay and about 4,100 (2.2%) were called active. Only a selection was taken, and actives are over-represented in it overall. Unmarked numbers belong to inactive results.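 Rule for the calls: active = thallium flux slope and its plate-corrected score both differing from the plate sample mean at a set confidence after two filtering rounds, in either direction; inactive = the rest.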

Target: Solute carrier family 12 member 5 (Homo sapiens) (UniProt Q9H2X9)
Sequence (Q9H2X9 whole entry, looked up): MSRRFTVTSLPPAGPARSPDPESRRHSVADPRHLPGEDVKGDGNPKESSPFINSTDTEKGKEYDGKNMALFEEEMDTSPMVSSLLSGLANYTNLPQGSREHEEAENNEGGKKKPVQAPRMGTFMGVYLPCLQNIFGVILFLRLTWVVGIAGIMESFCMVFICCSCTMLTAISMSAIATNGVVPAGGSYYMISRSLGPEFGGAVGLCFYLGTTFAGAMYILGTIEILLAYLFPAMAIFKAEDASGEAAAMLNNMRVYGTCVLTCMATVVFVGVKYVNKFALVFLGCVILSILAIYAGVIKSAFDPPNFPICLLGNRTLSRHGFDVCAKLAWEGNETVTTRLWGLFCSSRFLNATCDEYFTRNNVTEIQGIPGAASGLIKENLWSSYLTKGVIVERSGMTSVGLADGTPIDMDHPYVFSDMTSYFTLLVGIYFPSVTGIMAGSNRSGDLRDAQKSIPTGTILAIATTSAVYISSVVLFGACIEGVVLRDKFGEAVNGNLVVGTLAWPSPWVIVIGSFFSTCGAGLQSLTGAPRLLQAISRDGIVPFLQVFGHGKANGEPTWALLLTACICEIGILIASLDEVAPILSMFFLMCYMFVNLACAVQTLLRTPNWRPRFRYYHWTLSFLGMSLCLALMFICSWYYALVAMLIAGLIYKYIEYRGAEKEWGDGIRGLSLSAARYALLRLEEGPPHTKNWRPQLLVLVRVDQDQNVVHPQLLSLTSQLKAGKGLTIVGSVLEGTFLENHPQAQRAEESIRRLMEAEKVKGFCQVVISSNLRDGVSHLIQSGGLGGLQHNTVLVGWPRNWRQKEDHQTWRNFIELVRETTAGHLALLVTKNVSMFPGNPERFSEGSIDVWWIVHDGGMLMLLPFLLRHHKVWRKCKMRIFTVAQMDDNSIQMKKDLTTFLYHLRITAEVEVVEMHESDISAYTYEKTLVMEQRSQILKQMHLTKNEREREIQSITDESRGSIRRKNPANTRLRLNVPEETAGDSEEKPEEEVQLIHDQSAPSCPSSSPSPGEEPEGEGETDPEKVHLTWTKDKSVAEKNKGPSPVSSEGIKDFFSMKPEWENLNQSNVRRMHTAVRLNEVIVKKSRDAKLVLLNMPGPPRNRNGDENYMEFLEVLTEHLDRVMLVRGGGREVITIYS
Test: KCC2 cotransporter modulators, thallium flux, primary screen, cell-based, HEK293 KCC2, FluoZin-2 fluorescence, MLSMR (AID 1456);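 note: slope of fluorescence scaled to starting intensity during 10 to 20 s after thallium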
Settings: KCC2 cells, thallium flux FluoZin-2 fluorescence; at 10 µM

Compound	B-score of Tl+ flux slope (higher = more flux/activation; lower = inhibition)
Cc1ccccc1NC(=S)Nc1cccc([N+](=O)[O-])c1	0.705
CC1(C)C=C2[C@H]3CC[C@@H]4[C@@]5(C)CCC(=O)C(C)(C)[C@@H]5CC[C@@]4(C)[C@]3(C)CC[C@@]2(C(=O)O)CC1	5.9 (active)
COc1cc(NC(=O)c2ccccc2NS(=O)(=O)c2ccc(Cl)s2)cc(OC)c1	-5.32 (active)
COc1ccc(-n2c(C)nc3c(cnn3-c3ccccc3)c2=O)cc1	-0.335
O=C(O)CCC(=O)Nc1nc2ccc([N+](=O)[O-])cc2s1	-0.905
Cc1cccc(N(C)C(=O)c2cc3c(=O)[nH]c4ccc(C)cc4c3s2)c1	0.185
Cc1cccc(N=Nc2c(C)[nH]n(-c3ccccc3)c2=O)c1	0.0317
O=c1c2c3c(sc2n(CCN2CCCC2)c(=O)n1Cc1ccccc1)CCCCC3	-0.146
COc1ccc(S(=O)(=O)Nc2ccc(O)c(Sc3nc4ccccc4s3)c2)cc1	-1.09
O=C(Nc1nnc(C2COc3ccccc3O2)o1)c1ccc(F)cc1 (configuration not stated)	15 (active)
COc1cc(C(F)(F)F)c(C(=O)N(C)c2ccc(Cl)cc2)cn1	0.047
Cc1cc(-c2csc(N)n2)c(C)n1Cc1ccccc1	1.01
Cc1cccc(OCC(=O)NC(=S)Nc2ccccc2N2CCOCC2)c1	8.7 (active)
Cn1c(=O)c2c(ncn2CCc2ccccc2)n(C)c1=O	-0.25
N#Cc1nc(Cc2cccc3ccccc23)oc1NCc1ccc2c(c1)OCO2	-5.13 (active)
CC1CC(C)(C)n2c(O)c(N=NC(N)=S)c3cccc1c32 (configuration not stated)	24.8 (active)
COc1ccc(-c2onc(C)c2-c2ccc3c(c2)OCCO3)c(O)c1	0.0687
C=CCN(C(=O)Nc1ccc2c(c1)nc(C)n2C)c1ccccc1	-0.205
CCOc1ccc2[nH]c(=O)c(CN(Cc3nnnn3Cc3ccccc3)CC3CCCO3)cc2c1 (configuration not stated)	0.154
Cc1ccc(NS(=O)(=O)c2ccc(N/N=C/c3ccccc3OCC(=O)O)c([N+](=O)[O-])c2)c(C)c1	-0.087
COc1ccc(OC)c(-n2c(-c3ccn[nH]3)n[nH]c2=S)c1	-0.678
C/C(Cc1ccccc1)=N\NC(=O)CNC(=O)c1ccccc1Cl	-0.103
Cc1cccc(NC(=O)CSc2nnc(CCNC(=O)OC(C)(C)C)o2)c1C	-0.155
O=C(Cn1nnc(N2CCCCC2)n1)c1ccc(Cl)c(Cl)c1	-0.13
O=C(CC(c1ccccc1)c1cc(Cl)ccc1O)NCCN1CCOCC1 (configuration not stated)	-0.0272

Compound	B-score of Tl+ flux slope (higher = more flux/activation; lower = inhibition)
COC(=O)CNc1nc(Cl)nc(N2CCC(C)CC2)n1	0.436
Brc1ccc(-c2n(-c3ccccn3)c3ccccc3[n+]2-c2ccccn2)cc1	1.55
CC(=O)N/C(=C\c1ccc(F)cc1)C(=O)NC(Cc1ccccc1)C(=O)O (configuration not stated)	0.0184
Cc1cccc(C)c1NC1=NC(=S)N(c2ccc(N(C)C)cc2)C1(C)C	4.28 (active)
CN(c1ccccc1)S(=O)(=O)c1ccc(Cl)c(C(=O)OCC(=O)NCc2ccco2)c1	-3.28
O=S(=O)(Nc1n[nH]c(C(F)(F)F)n1)c1ccccc1	-2.65
Cc1cc2cc(CN(Cc3cccs3)Cc3nnnn3CC3CCCO3)c(=O)[nH]c2cc1C (configuration not stated)	-1.28
N=c1c2c3c(sc2ncn1N)CCCC3	1.3
CCN(CC)CCn1c(=S)[nH]c2ncccc2c1=O	0.847
CN(C)S(=O)(=O)c1ccc(C(=O)NCC(C)(C)N2CCOCC2)cc1	-0.162
CCc1c(C)nc2c(-c3ccccc3)c(C)nn2c1Nc1ccc(NC(C)=O)cc1	0.635
Cc1ccc(C(=O)N/C(=C\c2ccco2)C(=O)NC2CCS(=O)(=O)C2)cc1 (configuration not stated)	-1.21
C/C(=N/NC(=O)CC(=O)N/N=C(\C)c1ccc([N+](=O)[O-])cc1)c1ccc([N+](=O)[O-])cc1	-0.738
Cc1ccc(-c2nnn(CC(=O)N(Cc3ccco3)C(C(=O)NC(C)(C)C)c3ccncc3)n2)o1 (configuration not stated)	-1.04
CSc1sc(C(=O)NC(=O)NCc2cccnc2)c(C)c1-c1ccon1	-1.42
CC(=O)c1sc(NC(=O)CCCOc2ccccc2C)nc1C	0.355
Clc1ccc2nc(-c3ccccc3)nc(C(Cl)Cl)c2c1	0.642
COc1ccccc1P(=O)(c1ccccc1)c1ccccc1NC(C)=O (configuration not stated)	0.0591
CCOC(=O)c1c(NC(=S)NC)sc2c1CCCC2	118 (active)
CCN1CCN(C(=O)CCN2C(=O)c3ccccc3C2=O)CC1	0.322
COc1ccc(OCC(=O)N2CCN(C(=O)COc3ccccc3)CC2)cc1	-0.137
O=C(CSc1cccc2cccnc12)N/N=C/c1cccnc1	30.2 (active)
COc1ccc(/C=N/NS(=O)(=O)c2ccc(NC(C)=O)cc2)cc1	0.538
CCC1=C/C(=C\c2ccc3c(c2)OCO3)C(=O)S1	-8.87 (active)
CC(Sc1nc2ccccc2c(=O)n1Cc1ccco1)C(=O)c1ccccc1 (configuration not stated)	-0.121

Compound	B-score of Tl+ flux slope (higher = more flux/activation; lower = inhibition)
O=C(Nn1c(SCc2ccc([N+](=O)[O-])cc2)nc2ccccc2c1=O)c1ccc(F)cc1	0.0971
COc1cc2[nH]c(=S)n(Cc3ccc(F)cc3)c(=O)c2cc1OC	0.913
CC(NC(=O)C(=O)Nc1nccs1)c1ccccc1 (configuration not stated)	2.74
CN(C)S(=O)(=O)c1cccc(C(=O)Nc2cccnc2)c1	0.857
CS(=O)(=O)c1sc(C(=O)NC(=S)Nc2ccc(OC(F)(F)F)cc2)c2c1C=CCC2	6.79 (active)
COc1cccc(NC(=O)c2ccc(S(=O)(=O)N(C)C)cc2)c1	1.09
Cc1cccc(NC(=S)NC(=O)c2ccc(Br)o2)c1	143 (active)
Cc1ccc(N=Nc2c(C)[nH]n(-c3ccccc3)c2=O)cc1	3.14
O=C(/C=C/c1c(Cl)cccc1Cl)NCc1ccccc1	0.452
S=c1ccc2ccccc2[nH]1	29.1 (active)
S=C(NCc1cccnc1)Nc1ccc(Cl)cc1Cl	0.543
CCOC(=O)c1ccccc1N1C(=O)C2Sc3[nH]c(=O)sc3C(/C=C/c3ccccc3)C2C1=O (configuration not stated)	-6.82 (active)
COc1ccc(F)cc1S(=O)(=O)N1CCCCC1	-0.191
Cc1cc(Nc2ccc(Cl)cc2)nc(N2CCOCC2)n1	-1.05
COC(=O)c1sccc1NC(=O)CC1C(=O)NCCN1C(=O)Nc1ccc(F)cc1F (configuration not stated)	-0.52
CCOc1c(Nc2cccc(Cl)c2)c(=O)c1=O	-0.192
COc1ccc(C2/C=C\CN(CC(C)C)CC(=O)N2Cc2ccc(F)cc2)cc1 (configuration not stated)	-1.57
COC(=O)Cn1c(O)c(N=NC(=O)OC)c2ccccc21	1.85
O=C(Nc1nc2ccc([N+](=O)[O-])cc2s1)c1ccncc1	0.253
O=C(CNC(=O)c1ccco1)OCC(=O)c1ccccc1	7.3 (active)
COCCNC(=S)N1CCN(C)CC1	1.24
CCCCn1c(=S)[nH]c2cc(S(=O)(=O)N3CCCCC3)ccc21	0.854
CCCNc1c(N)c(=O)c1=O	0.441
COc1ccc(-c2csc(NC3OC(=O)c4ccccc43)n2)cc1 (configuration not stated)	0.605
CN(C(=O)CSc1nnc(-c2c[nH]c3ccccc23)o1)C1CCS(=O)(=O)C1 (configuration not stated)	-0.897

Compound	B-score of Tl+ flux slope (higher = more flux/activation; lower = inhibition)
COc1ccc(N2CCC(CNC(=S)Nc3c(C)cccc3C)C2)cc1 (configuration not stated)	-0.00939
COc1cccc(-n2c(=S)[nH]c3c(oc4ccccc43)c2=O)c1	-2.03
COc1ccc(C(=O)NC2(C(F)(F)F)NC(=O)N(CCCc3ccccc3)C2=O)c(OC)c1OC (configuration not stated)	-3.82 (active)
O=C(CCCn1c(=O)[nH]c2cc(Cl)ccc2c1=O)NCCN1CCN(c2ccccc2)CC1	-1.09
O=C(Cn1cnc2c(nnn2Cc2ccc(F)cc2)c1=O)NCc1ccc2c(c1)OCO2	-2.61 (active)
Cc1ccc(C(=O)NC(=S)Nc2ccccc2C)cc1	26.9 (active)
C/C(CC(C)C)=N\Oc1nc(C)cc(C)n1	-1.12
Cc1cc(C(=O)OCC(=O)Nc2nccs2)c2ccccc2n1	-0.12
Cc1ccc(Cn2c(NC(=O)c3ccco3)nc3ccccc32)cc1	1.11
CCc1ccccc1NC(=O)CSc1nnc(CCNC(=O)OC(C)(C)C)o1	-1.55
N#C/C(=C\N1CCOCC1)S(=O)(=O)c1ccc(Cl)cc1	-0.211
CCC(C)NC(=O)C1c2ccccc2Oc2ccccc21 (configuration not stated)	0.329
CCOC(=O)N/N=C1\CC(C)S(=O)(=O)c2ccc(Cl)cc21 (configuration not stated)	-0.00493
Cc1cc(OCCCCOc2ccc(C#N)cc2)ccc1[N+](=O)[O-]	2.16
O=C(Nc1nnc(-c2ccc(Cl)cc2)o1)c1ccccc1Br	35.2 (active)
Cc1nc2ccccc2n1CC(=O)N/N=C/c1cccnc1	0.307
COc1ccccc1OCC(=O)O/N=C(\N)c1ccccn1	0.265
CCCCn1c(=S)[nH]c2ncccc2c1=O	49.5 (active)
O=C(NC(=S)Nc1cccc2c(O)cccc12)c1cccc(Br)c1	1.46
O=C(NNc1cc(Cl)cc(Cl)c1)c1c(F)cccc1Cl	-0.755
NC(=O)N/N=C\c1cccs1	0.148
N=c1oc2ccccc2cc1C(=O)N/N=C/c1ccccc1	-3.75 (active)
